# Reference: publication PMC11574364
# Tests used:
# Assay in all cases: protein domain microarray probed with biotinylated miRNA; Domain array: 20 mM Tris-HCl pH 7.4, 200 mM KCl, 0.2 mM EDTA, 0.05% NP40, 2 ug/ul heparin, overnight 4 C. ORF array: PBS pH 7.0 with RNase inhibitor, 100 ng RNA; high values mean tight binding
# Conditions in all cases: ssRNA
# SF3B4 = SF3B4 (Homo sapiens, UniProt Q15427)
# SFRS15 = molecular target: T1, SFRS15 (Homo sapiens, UniProt O95104)
# T1 sequence: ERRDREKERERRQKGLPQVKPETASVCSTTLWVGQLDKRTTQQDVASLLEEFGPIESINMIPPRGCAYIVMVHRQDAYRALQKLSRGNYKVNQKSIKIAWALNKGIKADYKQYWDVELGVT
# RBMY1D / RBMY1E = RBMY1D / RBMY1E (Homo sapiens, UniProt P0DJD3)
# SF2 = SF2 (Homo sapiens, UniProt Q07955)
# PTBP2 = PTBP2 (Homo sapiens, UniProt Q9UKA9)
# SR140 = SR140 (Homo sapiens, UniProt O15042)
# RBPMS2 = RBPMS2 (Homo sapiens, UniProt Q6ZRY4)
# SFRS3 = molecular target: T2, SFRS3 (Homo sapiens, UniProt P84103)
# T2 sequence: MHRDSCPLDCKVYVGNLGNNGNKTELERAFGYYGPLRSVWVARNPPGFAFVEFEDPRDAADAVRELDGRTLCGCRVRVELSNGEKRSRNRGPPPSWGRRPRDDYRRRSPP
# TRSPAP1 = molecular target: T3, TRSPAP1 (Homo sapiens, UniProt Q9NX07)
# T3 sequence: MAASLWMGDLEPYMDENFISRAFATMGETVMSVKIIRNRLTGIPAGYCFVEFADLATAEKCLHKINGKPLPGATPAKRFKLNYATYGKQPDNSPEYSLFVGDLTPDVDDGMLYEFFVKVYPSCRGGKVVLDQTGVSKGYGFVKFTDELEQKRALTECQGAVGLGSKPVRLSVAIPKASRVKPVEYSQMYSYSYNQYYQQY
# RBM22 = molecular target: T4, RBM22 (Homo sapiens, UniProt Q9NW64)
# T4 sequence: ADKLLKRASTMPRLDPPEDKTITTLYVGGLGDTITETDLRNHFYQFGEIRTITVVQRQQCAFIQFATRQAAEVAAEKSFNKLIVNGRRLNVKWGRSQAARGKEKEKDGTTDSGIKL
# Sequence of RBPMS2 (Q6ZRY4 10-130): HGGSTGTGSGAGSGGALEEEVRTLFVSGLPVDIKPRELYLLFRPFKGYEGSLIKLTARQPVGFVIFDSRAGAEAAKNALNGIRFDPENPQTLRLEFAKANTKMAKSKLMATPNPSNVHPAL
# Sequence of SF2 (Q07955 1-220): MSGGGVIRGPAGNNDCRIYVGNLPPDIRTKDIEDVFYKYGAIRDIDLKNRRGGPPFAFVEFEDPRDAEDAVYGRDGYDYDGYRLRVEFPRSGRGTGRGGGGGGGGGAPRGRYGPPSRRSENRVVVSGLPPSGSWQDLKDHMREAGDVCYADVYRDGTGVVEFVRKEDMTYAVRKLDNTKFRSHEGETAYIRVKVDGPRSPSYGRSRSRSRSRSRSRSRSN
# Sequence of RBMY1D / RBMY1E (P0DJD3 1-110): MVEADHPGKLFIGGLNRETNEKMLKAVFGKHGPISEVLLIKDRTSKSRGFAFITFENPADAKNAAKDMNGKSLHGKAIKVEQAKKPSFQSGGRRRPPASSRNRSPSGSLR
# Sequence of PTBP2 (Q9UKA9 40-531): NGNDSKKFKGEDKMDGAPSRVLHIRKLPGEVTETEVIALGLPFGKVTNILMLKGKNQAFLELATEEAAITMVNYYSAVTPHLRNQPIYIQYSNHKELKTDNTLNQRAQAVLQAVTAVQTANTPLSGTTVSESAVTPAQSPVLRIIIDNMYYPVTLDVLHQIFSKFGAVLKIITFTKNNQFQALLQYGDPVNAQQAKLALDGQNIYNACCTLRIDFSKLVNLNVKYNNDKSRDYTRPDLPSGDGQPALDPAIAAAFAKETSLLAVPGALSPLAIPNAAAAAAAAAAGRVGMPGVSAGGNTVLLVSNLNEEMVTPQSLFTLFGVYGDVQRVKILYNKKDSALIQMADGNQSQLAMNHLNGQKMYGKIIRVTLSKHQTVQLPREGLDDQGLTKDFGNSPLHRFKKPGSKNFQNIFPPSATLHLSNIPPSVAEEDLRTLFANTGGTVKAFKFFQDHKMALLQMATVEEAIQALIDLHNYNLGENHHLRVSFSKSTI
# Sequence of SF3B4 (Q15427 1-200): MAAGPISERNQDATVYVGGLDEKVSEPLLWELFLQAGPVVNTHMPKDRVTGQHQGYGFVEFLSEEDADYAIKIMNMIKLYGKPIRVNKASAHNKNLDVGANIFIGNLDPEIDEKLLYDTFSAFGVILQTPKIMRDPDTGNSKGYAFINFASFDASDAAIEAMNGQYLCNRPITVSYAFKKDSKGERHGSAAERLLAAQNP
# Sequence of SR140 (O15042 250-375): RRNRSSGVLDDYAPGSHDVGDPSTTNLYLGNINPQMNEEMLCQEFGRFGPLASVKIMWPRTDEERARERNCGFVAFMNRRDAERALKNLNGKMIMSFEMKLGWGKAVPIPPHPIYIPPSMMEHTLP
Sequence,binding signal (SF3B4),binding signal (SFRS15),binding signal (RBMY1D / RBMY1E),binding signal (SF2),binding signal (PTBP2),binding signal (SR140),binding signal (RBPMS2),binding signal (SFRS3),binding signal (TRSPAP1),binding signal (RBM22)
UAGCUUAUCAGACUGAUGUUGA,700 ± 28.6 fluorescence intensity,22.3 ± 2.16 fluorescence intensity,817.2 ± 6.26 fluorescence intensity,126 ± 12.9 fluorescence intensity,23.2 ± 6.02 fluorescence intensity,21.9 ± 3.08 fluorescence intensity,37.6 ± 9.28 fluorescence intensity,34.7 ± 4.07 fluorescence intensity,45.5 ± 1.42 fluorescence intensity,–
AGAGGUAGUAGGUUGCAUAGUU,1440 ± 72.2 fluorescence intensity,153 ± 14.1 fluorescence intensity,2080 ± 121 fluorescence intensity,925 ± 29.4 fluorescence intensity,96.6 ± 13.3 fluorescence intensity,142.1 ± 1.25 fluorescence intensity,1780 ± 12.1 fluorescence intensity,324.4 ± 0.806 fluorescence intensity,351 ± 8.57 fluorescence intensity,71.81 ± 0.233 fluorescence intensity
UGAGGUAGUAGGUUGUAUAGUU,346 ± 11.8 fluorescence intensity,46.2 ± 1.86 fluorescence intensity,892 ± 33.6 fluorescence intensity,70.4 ± 4.98 fluorescence intensity,49.5 ± 9.89 fluorescence intensity,32 ± 0.467 fluorescence intensity,118 ± 2.62 fluorescence intensity,37.7 ± 9.2 fluorescence intensity,79.2 ± 10.3 fluorescence intensity,25.7 ± 2.21 fluorescence intensity
UGAGGUAGUAGGUUGUAUGGUU,638.1 ± 5.52 fluorescence intensity,154.2 ± 0.983 fluorescence intensity,1480 ± 96.8 fluorescence intensity,700 ± 28 fluorescence intensity,147 ± 8.05 fluorescence intensity,80.2 ± 12.3 fluorescence intensity,434 ± 21.2 fluorescence intensity,235 ± 17.9 fluorescence intensity,269 ± 24.3 fluorescence intensity,113.1 ± 0.177 fluorescence intensity
UGAGGUAGUAGGUUGUGUGGUU,1290 ± 27 fluorescence intensity,289 ± 27.3 fluorescence intensity,1420 ± 19.5 fluorescence intensity,895.8 ± 6.29 fluorescence intensity,166 ± 17.3 fluorescence intensity,149 ± 8.63 fluorescence intensity,515 ± 10.3 fluorescence intensity,276 ± 12.7 fluorescence intensity,332 ± 22.4 fluorescence intensity,126 ± 31.8 fluorescence intensity
CAGUGCAAUGAUGAAAGGGCAU,1680 ± 98.9 fluorescence intensity,141 ± 12.5 fluorescence intensity,1280 ± 58.5 fluorescence intensity,702.4 ± 1.9 fluorescence intensity,55.4 ± 5.87 fluorescence intensity,43.9 ± 3.02 fluorescence intensity,1650 ± 53.9 fluorescence intensity,219 ± 8.61 fluorescence intensity,84.1 ± 10.6 fluorescence intensity,52.6 ± 1.44 fluorescence intensity
